From PubChem BioAssay (NCI)
The panel holds about 79,000 compounds, 15% with a hit somewhere; the sample as a whole holds those more often. Activity calls are given as the source filed them. Cut-off read from the data, not from the text of the source: active = growth inhibition above about 70%; inactive = the rest.

Legend:
[1] = NCI Yeast Anticancer Drug Screen. Data for the mec2-1 strain (AID 157); conditions: S. cerevisiae mec2-1 strain, active compounds read high
Method in brief: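 Yeast mec2-1 mutant treated with compound. Readout: growth inhibition vs vehicle controls.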

[2] = NCI Yeast Anticancer Drug Screen. Data for the rad14 strain (AID 159);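 note: 0% = growth of vehicle-treated control cultures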; conditions: S. cerevisiae rad14 strain growth inhibition, active compounds read high
Method in brief: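 Inhibition of growth is reported for a repair-deficient yeast mutant following compound treatment, calculated relative to cultures that received vehicle.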

[3] = NCI Yeast Anticancer Drug Screen. Data for the sgs1 mgt1 strain (AID 161);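 note: 0% = growth of cultures given vehicle only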; conditions: S. cerevisiae sgs1 mgt1 strain, active compounds read high
Method in brief: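 Genetically altered yeast, compound exposure, growth inhibition relative to vehicle.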

[4] = NCI Yeast Anticancer Drug Screen. Data for the cln2 rad14 strain (AID 165);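 note: 0% = growth equal to vehicle treated cultures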; conditions: S. cerevisiae cln2 rad14 strain, active compounds read high
Method in brief: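 cln2 rad14 yeast strain; compound exposure; growth inhibition read vs vehicle controls.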

[5] = NCI Yeast Anticancer Drug Screen. Data for the wt2 strain (AID 169);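 note: 0% = growth of vehicle-treated yeast cultures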; conditions: S. cerevisiae wt2 strain growth inhibition, active compounds read high
Method in brief: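 Read-out: growth inhibition versus vehicle-treated control cultures after compound exposure of the yeast strain.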

[6] = NCI Yeast Anticancer Drug Screen. Data for the mlh1 strain (AID 171);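 note: 0% = growth of vehicle-treated control cultures of the same strain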; conditions: S. cerevisiae mlh1 strain growth inhibition, active compounds read high
Method in brief: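 Read-out: growth inhibition versus vehicle controls. Strain: engineered yeast with a defined DNA repair or cell cycle defect, compound-treated.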

[7] = NCI Yeast Anticancer Drug Screen. Data for the sgs1 strain (AID 173);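 note: 0% = growth of vehicle-only control cultures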; conditions: S. cerevisiae sgs1 mutant, active compounds read high
Method in brief: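 Read-out: yeast growth inhibition relative to vehicle controls, following compound exposure of a strain with a defined DNA repair/cell cycle alteration.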

[8] = NCI Yeast Anticancer Drug Screen. Data for the mlh1 rad18 strain (AID 175); conditions: S. cerevisiae mlh1 rad18 strain growth inhibition, active compounds read high
Method in brief: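 Yeast w/ defined DNA-repair lesions; compound exposure; growth vs vehicle controls → % inhibition.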

[9] = NCI Yeast Anticancer Drug Screen. Data for the rad18 strain (AID 177); conditions: S. cerevisiae rad18 mutant growth inhibition, active compounds read high
Method in brief: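 Readout: growth inhibition vs vehicle controls. Cells: genetically altered yeast strain, DNA repair defect.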

[10] = at 5.0 µM (retest, dose inferred, filed as 0.5)
[11] = at 50.0 µM (retest, dose inferred, filed as 5.0)

Measured: growth inhibition

Cc1ccc2c(c1)C1(SC(C)C(=O)N1c1ccc(Cl)cc1)C(=O)N2 (stereo not given)
inactive: [1]; [10] -12% | [1]; at 11.0 µM 12% | [1]; [11] 17% | [2]; at 1.2 µM -3% | [2]; at 3.7 µM 3% | [2]; at 11.0 µM 12% | [3]; [10] 8% | [4]; [10] 4% | [4]; [11] 49% | [5]; at 1.2 µM -2% | [5]; at 3.7 µM 1% | [5]; at 11.0 µM 8% | [6]; at 1.2 µM -1% | [6]; at 3.7 µM 3% | [6]; at 11.0 µM 17% | [7]; at 1.2 µM 2% | [7]; at 3.7 µM 7% | [7]; at 11.0 µM 25% | [8]; [10] 51% | [9]; at 1.2 µM 4% | [9]; at 3.7 µM 17% | [9]; at 11.0 µM 54%
active: [1]; at 33.0 µM 85% | [1]; at 50.0 µM 98.5% | [1]; at 100.0 µM 99% | [2]; at 33.0 µM 96% | [2]; at 100.0 µM 99% | [3]; [11] 94% | [3]; at 50.0 µM 99.4% | [4]; at 50.0 µM 97.7% | [5]; at 33.0 µM 98% | [5]; at 100.0 µM 99% | [6]; at 33.0 µM 95% | [6]; at 100.0 µM 99% | [7]; at 33.0 µM 94% | [7]; at 100.0 µM 99% | [8]; [11] 98% | [8]; at 50.0 µM 99% | [9]; at 33.0 µM 97% | [9]; at 100.0 µM 98%
